# This is a sample that favours compounds with a hit; in the whole collection about 18% have one here.
# PLK1 PBD inh: qHTS for Inhibitors of PLK1-PDB (polo-like kinase 1 - polo-box domain): Primary Screen | Plk1 PBD binding of FITC phosphopeptide, fluorescence polarization | Potency, µM, inactives show max response, negative = inhibition, most hits filed as inhibitors | 360,000 tested, 2.8% active | AID 720504, 2013; note: series mostly up to about 57 µM; nearly all actives have a fitted effect of over 65% in size
# VDR inh: Inhibitors of the vitamin D receptor (VDR): qHTS; Vitamin D3 receptor (Homo sapiens), P11473; VDR-SRC2-3 peptide fluorescence polarization, 2 h; Potency, µM, without a hit: max response, negative = inhibition, most hits filed as inhibitors; 400,000 tested, 0.93% active; AID 504847, 2011
#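 Measured by FP: displacement of SRC2-3 coactivator peptide from VDR by library compounds, following a two-hour ambient incubation.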
# TDP1 cell noCPT: qHTS for Inhibitors of human tyrosyl-DNA phosphodiesterase 1 (TDP1): qHTS in cells in absence of CPT; DT40 Tdp1-/- hTDP1 cells, no CPT, ATP luminescence, 48 h; Potency, µM (series often up to 46.2 µM), for inactives: at the top dose activity change, negative = growth inhibition, usual class: inhibitors; 420,000 tested, 15% active; note: nearly all actives have a fitted effect of over 55% in size
#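 Stably hTDP1-transfected Tdp1-null chicken DT40 cells were treated with library compounds minus camptothecin and grown for at least 48 hr at 37 °C, after which cellular ATP was quantified by luminescence.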
# TDP1 block: qHTS Assay for Inhibitors of Tyrosyl-DNA Phosphodiesterase (TDP1); recombinant TDP1, AlphaScreen DNA substrate cleavage; Potency, µM (highest dose often 130 µM), inactives show at the top dose activity change, negative = inhibition, actives largely listed as inhibitors; 350,000 tested, 0.28% active; AID 485290, 2010; note: nearly all actives have a fitted effect of over 40% in size
# Target sequence (Q9NUW8 whole entry, looked up): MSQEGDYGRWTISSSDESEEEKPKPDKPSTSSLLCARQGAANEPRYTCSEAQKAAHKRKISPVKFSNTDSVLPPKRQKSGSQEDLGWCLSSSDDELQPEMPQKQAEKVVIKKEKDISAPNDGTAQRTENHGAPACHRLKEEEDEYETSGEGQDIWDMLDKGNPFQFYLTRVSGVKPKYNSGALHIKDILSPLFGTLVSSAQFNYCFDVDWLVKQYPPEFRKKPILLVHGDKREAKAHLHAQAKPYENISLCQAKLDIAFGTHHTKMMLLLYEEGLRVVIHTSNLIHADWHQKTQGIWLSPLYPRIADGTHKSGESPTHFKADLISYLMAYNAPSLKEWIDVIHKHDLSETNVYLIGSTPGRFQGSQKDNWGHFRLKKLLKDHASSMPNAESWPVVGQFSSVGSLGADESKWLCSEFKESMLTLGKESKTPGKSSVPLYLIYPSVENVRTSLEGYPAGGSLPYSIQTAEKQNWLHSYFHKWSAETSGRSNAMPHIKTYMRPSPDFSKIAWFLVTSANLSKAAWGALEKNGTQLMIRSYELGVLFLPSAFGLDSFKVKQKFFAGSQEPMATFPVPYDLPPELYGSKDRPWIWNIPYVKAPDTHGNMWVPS
#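 Enzyme-compound mixtures sat 15 min at room temperature, followed by a 5 min reaction with 15 nM final substrate and 10 min with AlphaScreen beads. Recombinant human Tdp1 was used at 1 nM final.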
# DT40 TDP1 CPT: qHTS for Inhibitors of human tyrosyl-DNA phosphodiesterase 1 (TDP1): qHTS in cells in presence of CPT; 420,000 tested, 12% active; Potency, µM (top dose mostly 46.2 µM), without a hit: top-dose activity change, negative = growth inhibition, usual class: inhibitors; chicken DT40 Tdp1-/-;hTDP1 cells + 20 nM CPT, ATP luminescence, 48 h; note: nearly all actives have a fitted effect of over 55% in size
#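 Chicken DT40 Tdp1-/- cells stably complemented with human TDP1 were seeded at 400 cells/well in medium containing 20 nM camptothecin, exposed to pin-transferred compounds, and grown at 37 °C for at least 48 hr. Viability was read as ATP luminescence.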
# KAT2A inh: qHTS Assay for Inhibitors of GCN5L2; Histone acetyltransferase KAT2A (Homo sapiens), Q92830; GCN5L2 HAT assay, ThioGlo1 CoA-SH fluorescence; 390,000 tested, 0.21% active; Potency, µM (titrated, usually from 58.9 µM), without a hit: at the top dose activity change, negative = inhibition, usual class: inhibitors
#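 Compounds, pin-transferred from DMSO stocks, meet 20nM GCN5L2 for 15 min before the reaction begins with H3(1-25) peptide (75uM) and acetyl-CoA (70uM). Thiol-reactive ThioGlo1 reports CoA release over 20 min at room temperature.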
# * = called active by the depositor; ? = inconclusive; . = no result shown; [ ] = remark or other dose. Calls come from the whole dose curve; as a rule, active = well fitted curve in the direction sought with a large enough effect; inconclusive = small, poorly fitted or top-dose-only effect, or another doubt; inactive = no such curve, though single readings can be large; an effect the other way counts as inactive or inconclusive. % is set by controls: 0 for no effect and ±100 for the full control effect; potency is the fitted concentration of half-maximal effect.
SMILES,PLK1 PBD inh,VDR inh,TDP1 cell noCPT,TDP1 block,DT40 TDP1 CPT,KAT2A inh
S=C(N/N=C1\CCc2ccccc21)NC1CCCCC1,-6%,4%,23µM*,8%,?,2%
CCCCCCCCCCOC(=O)Cn1c(COc2ccccc2OC)[n+](C)c2ccccc21,-11%,7%,1.3µM*,5%,1µM*,-13%
CC(=O)N1CCc2c(sc3c2c(=O)n(-c2ccc(C)cc2)c(=O)n3Cc2ccccc2C)C1,.,3%,?,6%,?,-1%
COC(=O)[C@]12CCCCC=C1N(Cc1ccco1)C(=O)[C@H](CC(=O)NCCCN1CCCC1=O)C2,-8%,.,-1%,.,4%,.
Cc1cc(C(=O)Nc2cccc(-c3nc(CNC(=O)c4cc5ccccc5[nH]4)c(C)o3)c2)c(C)o1,.,.,-13%,.,24%,.
C[C@H](NC(=O)c1nc[nH]c1C(=O)NCCCCCNC(=O)OC(C)(C)C)c1ccccc1,-2%,-19%,16µM*,1%,15µM*,1%
Cc1ccc2c(CN3CCN(S(=O)(=O)c4ccccc4C(F)(F)F)CC3)cc(=O)oc2c1C,-11%,70%,23µM*,0%[56.1 µM],?,0%
Cc1ccsc1/C=C1/SC(N2CC(C)OC(C)C2)=NC1=O (configuration not stated),30µM*,-17%,21µM*,6%,?,-6%
CCOCCCNC(=O)c1cc(=O)[nH]c2ccc(S(=O)(=O)N3CCCC3)cc12,.,-5%,1%,1%,2%,1%
CC(=O)N1CCC[C@@]2(CCN(Cc3cc(C(F)(F)F)cc(C(F)(F)F)c3)C2)C1,.,-20%,-28%,.,-14%,-5%
C=CC[C@H](CC(=O)N(CCO)Cc1ccccc1)C(=O)N[C@H](COC(=O)[C@@H](CC=C)Cc1ccc(F)cc1)Cc1ccccc1,-1%,-14%,21µM*,-2%,21µM*,-12%
Cc1ccc(C)c(NC(=O)C2C3CCCC2C3c2ccccc2)c1 (configuration not stated),-11%,4%,-16%,-7%,?,-5%
Cc1cccn2c(=O)c(C=O)c(N3CCCCC3)nc12,-29%,-1%,-23%,5%,0%,2%
Cc1nnc(-c2cccc(Br)c2)c2cn(-c3ccccc3)nc12,-2%,2%,?,3%,23µM*,2%
CCOC(=O)CC(NC(=O)CCc1c(C)nc2cc(-c3ccccc3)nn2c1C)c1ccc(C)cc1 (configuration not stated),.,-8%,18µM*,7%,16µM*,-3%
CCOC(=O)Cn1cc(/C=C(\C#N)C(=O)N2CCOCC2)c2ccccc21,-1%,-7%,-11%,1%,0%,?
COc1ccc(C(=O)OCC(=O)N(Cc2ccccc2)Cc2ccccc2)c(O)c1,8%,.,18µM*,.,?,.
CCc1ccc(OCCn2c(C3CC(=O)N(Cc4ccc(F)cc4)C3)nc3ccccc32)cc1 (configuration not stated),.,12%,12µM*,3%,21µM*,-6%
COc1ccc(OC)c(CN2CCN(CC(=O)Nc3ccccc3C(=O)NC3CC3)CC2)c1,1%,4%,0%,0%,-8%,3%
CCc1cc2cc(C)cc(C)c2nc1SCC(=O)N1CCCC1,-6%,7%,?,2%,29µM*,-9%
C=CCn1c(O)c(N=NC(=S)Nc2ccccc2C)c2cc(S(=O)(=O)N3CCOCC3)ccc21,-14%,15%,0.73µM*,8%,3.3µM*,-1%
CCCCn1c(=O)[nH]c(=O)c2c1nc(-c1ccccc1F)n2Cc1ccccc1OC,-11%,-16%,?,5%,23µM*,-17%
Cc1cc(C(=O)COC(=O)c2ccc(CO)cc2)c(C)n1CC1COc2ccccc2O1 (configuration not stated),11%,10%,?,3%,23µM*,-3%
COc1cc(/C(C)=N/NC(=O)C(O)(c2ccccc2)c2ccccc2)ccc1O,-22%,9%,-29%,11%,?,-6%
CC1(C)N=C(N)N=C(N)N1c1ccc(Cl)cc1,.,.,0.34µM*,.,?,.
SMILES,PLK1 PBD inh,VDR inh,TDP1 cell noCPT,TDP1 block,DT40 TDP1 CPT,KAT2A inh
O=C(Nc1nc(-c2ccc(F)cc2)cs1)c1cccnc1,0%,16%,?,-3%,-16%,-15%
O=C(NC1CC(=O)N(c2ccc3c(c2)OCCO3)C1)N1CCC(O)CC1 (configuration not stated),-6%,-11%,-3%,11%,6%,-4%
O=C(CSc1nc2ccccc2o1)N1CCN(S(=O)(=O)c2ccc3ccccc3c2)CC1,-4%,-3%,1%,4%,8%,-2%
CCOc1ccc(NC(=S)N2CCN(C/C=C/c3ccccc3)CC2)cc1,?,12%,18µM*,5%,?,2%
O=C(NC(=S)Nc1cccc(Cl)c1N1CCCCC1)c1ccc2c(c1)OCCO2,-4%,-5%,?,0%,3.3µM*,-7%
CC1(C)CC(=O)c2cnc(NC(=O)Cc3ccc(Cl)cc3)nc2C1,19µM*,-17%,23µM*,2%,?,-20%
CCCCCCCCCCCCC1CO1 (configuration not stated),.,.,.,3%,.,.
Cc1cccc(NC(=S)NN2CCN(C)CC2)c1,-2%,16%,-1%,2%,-9%,8%
COc1ccc(-n2c(SCC(=O)NCc3ccccc3)nc3n[nH]c(C)c3c2=N)cc1,.,9%,6.5µM*,6%,6.5µM*,1%
CC(C)(C)c1nn(-c2ccccc2)c2[nH]c(=O)c(CNc3ccc4c(c3)OCCO4)cc12,-1%,18%,-20%,12%,-30%,35µM*
COc1cc(NC(=O)c2ccc(-c3cn[nH]c3)c3ccoc23)cc(OC)c1OC,-2%,.,13µM*,.,12µM*,.
Clc1ccc2nccnc2c1,.,.,0.79µM*,.,1µM*,.
Cn1c(=O)c2c(nc(NCC(O)CO)n2CCc2ccccc2)n(C)c1=O (configuration not stated),0%,-12%,?,-5%,-23%,0%

# Compound activity deposited in PubChem BioAssay by National Center for Advancing Translational Sciences (NCATS).
